Whole data set: some 39,000 sequences, median “fluorescence intensity (a.u.)” near 4,300, cut for the highest 2% near 39,000. What follows is part of a selection rich in the highest values, with near analogues and random picks from the rest.
What follows are sequences tested against T1, OsSMF1 (Oryza sativa, UniProt Q6ZLB0 1-436) (assay: protein-binding microarray (RPBM); PBS, 2% BSA, 51.3 ng/ul salmon testes DNA, 50 uM zinc acetate, 200 nM TF, 25 C, 1 h; high values mean tight binding). Details: protein: recombinant; tags: N-terminal polyhistidine and DsRed monomer fusion (pET32a); chain copies: 2; label: CyDye5-dUTP incorporated in the synthesized complementary strand; 3' TTTTT single-stranded linker to array surface; dsDNA, one strand shown.
T1 sequence: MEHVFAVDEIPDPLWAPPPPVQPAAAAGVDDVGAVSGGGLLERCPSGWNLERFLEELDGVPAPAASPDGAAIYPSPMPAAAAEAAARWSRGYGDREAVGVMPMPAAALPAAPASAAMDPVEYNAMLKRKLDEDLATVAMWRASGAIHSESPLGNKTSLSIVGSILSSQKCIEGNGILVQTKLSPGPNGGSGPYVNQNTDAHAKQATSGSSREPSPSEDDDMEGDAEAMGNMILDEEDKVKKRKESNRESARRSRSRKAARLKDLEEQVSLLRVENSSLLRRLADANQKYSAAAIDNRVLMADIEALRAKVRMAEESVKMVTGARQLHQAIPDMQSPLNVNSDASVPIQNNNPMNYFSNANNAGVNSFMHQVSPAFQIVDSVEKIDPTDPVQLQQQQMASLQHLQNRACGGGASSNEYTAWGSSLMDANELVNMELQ
Summary of the method: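 The binding signal is fluorescence intensity per array feature (arbitrary units). Readings came from an Axon 4000B scanner after a washed, 2% BSA-blocked, double-stranded custom Agilent array had been incubated for 1 h at 25 °C with 200 nM protein and 50 µM zinc acetate. The protein was a Ni–NTA-purified transcription factor fused N-terminally to polyhistidine and DsRed, expressed in E. coli BL21-CodonPlus.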
In the case of “CCCCGCTTCGCCGCCGGCCGCCTCTCTCTTCTCAAGAGTCCGGAGTCACCTAGTGCAG”, the binding signal is reported as 3340 fluorescence intensity (a.u.). For “AGTAGTAGGGCGCGACACGCGTGTACGTTGCGATAGATGTCGGAGTCACCTAGTGCAG”, the binding signal was 3330 fluorescence intensity (a.u.). For “CGGCATTGACCTGGTCTTTGTTCCACGTGGCGCTTAGGTGCGGAGTCACCTAGTGCAG”, the binding signal was 8840 fluorescence intensity (a.u.). “ATACACACATATCCGCGCCATTATAAATTTGACAGCATTTCGGAGTCACCTAGTGCAG” was tested, and the binding signal was 3440 fluorescence intensity (a.u.). With “CAATTTAATGCTACTTATCTCACATGATGTCTTGGATGTTCGGAGTCACCTAGTGCAG” the binding signal was 3980 fluorescence intensity (a.u.). “TGGAGGAGGAGGAGGGGAGACCACCGGAGGTAGGCGAATCCGGAGTCACCTAGTGCAG” was tested, and the binding signal was 3140 fluorescence intensity (a.u.). “CCTCCTCAACGCCGCCACCTCATCCGTCCATACAGCGCCGCGGAGTCACCTAGTGCAG” was tested, and the binding signal was 7110 fluorescence intensity (a.u.). For “GATTTGCTTACATGAATAAGGTTGATTTGCATCGGCAAGACGGAGTCACCTAGTGCAG”, the binding signal was 4000 fluorescence intensity (a.u.). In the case of “TACTTATGTAAAAGGATTGATTTAAGAGAATGGTCCAAACCGGAGTCACCTAGTGCAG”, the binding signal is reported as 44100 fluorescence intensity (a.u.). For “GCTTGCTTGCTTGCATCCTCCTCACATTCACCACGAGGTTCGGAGTCACCTAGTGCAG”, the binding signal was 3670 fluorescence intensity (a.u.). For “TCCGCCGTCGCCGCTCCGTCCATCGCCCGCCGTCACCGCCCGGAGTCACCTAGTGCAG”, the binding signal was 4040 fluorescence intensity (a.u.). For “CACAACTTTTGATTTCAGGACATATGTGTTCAGCTTTCCTCGGAGTCACCTAGTGCAG”, the binding signal was 3370 fluorescence intensity (a.u.). With “TTCTATTTTCGCATGTGGCATTTGTGGCTGCTTGCTAGACCGGAGTCACCTAGTGCAG” the binding signal was 3690 fluorescence intensity (a.u.). “TGATTAAAGTATTCTTATTTCTCTTTTGAGCAATATCTAACGGAGTCACCTAGTGCAG” was tested, and the binding signal was 21900 fluorescence intensity (a.u.). With “ATACATAGCCATATATAAAATTAATGTGATAACATATTCTCGGAGTCACCTAGTGCAG” the binding signal was 3660 fluorescence intensity (a.u.). “ACTCCCCTCCCCGCCACGTCGCCATTCTTCCCGCTCCTGACGGAGTCACCTAGTGCAG” was tested, and the binding signal was 11800 fluorescence intensity (a.u.). “TTCTTCTTCTATTCCACGTCCACGTGTATGGCCAGGAGTTCGGAGTCACCTAGTGCAG” was tested, and the binding signal was 16100 fluorescence intensity (a.u.). With “GCTGCCAGCGCCGCCGCCACCTGTGTCGGCACGCGAGCGCCGGAGTCACCTAGTGCAG” the binding signal was 3350 fluorescence intensity (a.u.). With “TGCACGCACAGCCATCCACAAGCCATGAGCCGGCGCGAGACGGAGTCACCTAGTGCAG” the binding signal was 3640 fluorescence intensity (a.u.). In the case of “TGATTTTGTTTTAATACATGCAATCTTTCGATCCAATGGCCGGAGTCACCTAGTGCAG”, the binding signal is reported as 24000 fluorescence intensity (a.u.). For “TGCTGTCGATGTGCTTATCTTTCGATTTATTCCTCTCATCCGGAGTCACCTAGTGCAG”, the binding signal was 3200 fluorescence intensity (a.u.). For “ACAGGGTTGCCAAGCTCTTACTCAACCTAAACCACCAGAACGGAGTCACCTAGTGCAG”, the binding signal was 3200 fluorescence intensity (a.u.). For “TTCATAGAGAGGGCCGGCAACGGCCTAGGCACGCTGGTGTCGGAGTCACCTAGTGCAG”, the binding signal was 34700 fluorescence intensity (a.u.). For “TGAGCACCTCATCCACGCGTCATGCATCTGTGTCGGGGCTCGGAGTCACCTAGTGCAG”, the binding signal was 45200 fluorescence intensity (a.u.). “AGCGAGACACTTTGAGATTTAGTATGAGTCATGTAAATTACGGAGTCACCTAGTGCAG” was tested, and the binding signal was 7830 fluorescence intensity (a.u.). “TCTCGCCTACCACCAAGCTCATCTCGTTTCGTTAGCTACCCGGAGTCACCTAGTGCAG” was tested, and the binding signal was 41600 fluorescence intensity (a.u.). With “ATTTGGTATGACTTGGCTTCAAACCAAGATGGTCCGGAGTCGGAGTCACCTAGTGCAG” the binding signal was 5390 fluorescence intensity (a.u.). “TGAACATGCCCATTGTTACTCATTCCTAATACTATAGGAACGGAGTCACCTAGTGCAG” was tested, and the binding signal was 42200 fluorescence intensity (a.u.). “GGGAGGACGAAGGAACGCCAATACCGACATTGCTCAAGCTCGGAGTCACCTAGTGCAG” was tested, and the binding signal was 65300 fluorescence intensity (a.u.). With “GAATGAATTGAAACAGACAATGCACACGCTTAGTCCATGACGGAGTCACCTAGTGCAG” the binding signal was 28800 fluorescence intensity (a.u.). “GCGGTGGCGGTTGGGGTGGCGAGTGGGGAGGAGGAGGCGGCGGAGTCACCTAGTGCAG” was tested, and the binding signal was 5880 fluorescence intensity (a.u.). For “TGAGGATGCAAGAGAATCCTAAAAGGTAAGGCAGCATGCACGGAGTCACCTAGTGCAG”, the binding signal was 44100 fluorescence intensity (a.u.). In the case of “CGCCGCCGCCGTCGCTGCCGCCGCCGCCGCCGCCTAGGGTCGGAGTCACCTAGTGCAG”, the binding signal is reported as 29300 fluorescence intensity (a.u.). With “TGAATTGGAGCGACCGTGAGAGGTAGCATAGAATGTCATGCGGAGTCACCTAGTGCAG” the binding signal was 3270 fluorescence intensity (a.u.). For “ACCTCCCACACCTGTGTCGATCCAGGCAGGCCGAGCGCGACGGAGTCACCTAGTGCAG”, the binding signal was 43400 fluorescence intensity (a.u.). For “CCCACCTTTCAAATTCCACGTCCGCCAATAATATTATTACCGGAGTCACCTAGTGCAG”, the binding signal was 6710 fluorescence intensity (a.u.). With “CACCCGCCATCGTGGCGGACATTCCAGTATAGGTACGGCACGGAGTCACCTAGTGCAG” the binding signal was 6150 fluorescence intensity (a.u.). “AACTAATGAATAGTGTGACGTATTGCCGAAATTTCTCAACCGGAGTCACCTAGTGCAG” was tested, and the binding signal was 7380 fluorescence intensity (a.u.). With “ATGTGTAATGACATGACTAGGCATTCCCTTCAGTTAGTCTCGGAGTCACCTAGTGCAG” the binding signal was 9940 fluorescence intensity (a.u.). For “CTTTGGCTTTTAGCCATAGACTTTGATCCATGAGTTAGAACGGAGTCACCTAGTGCAG”, the binding signal was 40900 fluorescence intensity (a.u.). For “GATTGTTGGTAGCTAGGTAGCTGTGGCCAAGAAAGTGAGACGGAGTCACCTAGTGCAG”, the binding signal was 3810 fluorescence intensity (a.u.). For “GCCTCGAACGACGTGTGGACGCGATGGAAGATGCGTTCTGCGGAGTCACCTAGTGCAG”, the binding signal was 3210 fluorescence intensity (a.u.). For “GTGCTGGCCAAATGGGCCGGGCCAAGGCCTCGGTAACCACCGGAGTCACCTAGTGCAG”, the binding signal was 42300 fluorescence intensity (a.u.). For “TCCTTCTTCCTTGGCCTCTTCCTAATGACAAGCCCTTGCGCGGAGTCACCTAGTGCAG”, the binding signal was 3610 fluorescence intensity (a.u.). For “AATTCCTCTCTCTCTCTCCCCTCCCATGGCGTCACTGTCGCGGAGTCACCTAGTGCAG”, the binding signal was 6120 fluorescence intensity (a.u.). In the case of “CGTCGGCGGCGGCGGAGGGGAGGACGACGTGGTCGACCTCCGGAGTCACCTAGTGCAG”, the binding signal is reported as 3590 fluorescence intensity (a.u.). For “GAGGACAGATCAAATGATTTTAATGACGAAACATGTGCTTCGGAGTCACCTAGTGCAG”, the binding signal was 4096 fluorescence intensity (a.u.).
